According to the supplement of paper PMC12632987:

T1: USP38, Q8NB14
T1 chain: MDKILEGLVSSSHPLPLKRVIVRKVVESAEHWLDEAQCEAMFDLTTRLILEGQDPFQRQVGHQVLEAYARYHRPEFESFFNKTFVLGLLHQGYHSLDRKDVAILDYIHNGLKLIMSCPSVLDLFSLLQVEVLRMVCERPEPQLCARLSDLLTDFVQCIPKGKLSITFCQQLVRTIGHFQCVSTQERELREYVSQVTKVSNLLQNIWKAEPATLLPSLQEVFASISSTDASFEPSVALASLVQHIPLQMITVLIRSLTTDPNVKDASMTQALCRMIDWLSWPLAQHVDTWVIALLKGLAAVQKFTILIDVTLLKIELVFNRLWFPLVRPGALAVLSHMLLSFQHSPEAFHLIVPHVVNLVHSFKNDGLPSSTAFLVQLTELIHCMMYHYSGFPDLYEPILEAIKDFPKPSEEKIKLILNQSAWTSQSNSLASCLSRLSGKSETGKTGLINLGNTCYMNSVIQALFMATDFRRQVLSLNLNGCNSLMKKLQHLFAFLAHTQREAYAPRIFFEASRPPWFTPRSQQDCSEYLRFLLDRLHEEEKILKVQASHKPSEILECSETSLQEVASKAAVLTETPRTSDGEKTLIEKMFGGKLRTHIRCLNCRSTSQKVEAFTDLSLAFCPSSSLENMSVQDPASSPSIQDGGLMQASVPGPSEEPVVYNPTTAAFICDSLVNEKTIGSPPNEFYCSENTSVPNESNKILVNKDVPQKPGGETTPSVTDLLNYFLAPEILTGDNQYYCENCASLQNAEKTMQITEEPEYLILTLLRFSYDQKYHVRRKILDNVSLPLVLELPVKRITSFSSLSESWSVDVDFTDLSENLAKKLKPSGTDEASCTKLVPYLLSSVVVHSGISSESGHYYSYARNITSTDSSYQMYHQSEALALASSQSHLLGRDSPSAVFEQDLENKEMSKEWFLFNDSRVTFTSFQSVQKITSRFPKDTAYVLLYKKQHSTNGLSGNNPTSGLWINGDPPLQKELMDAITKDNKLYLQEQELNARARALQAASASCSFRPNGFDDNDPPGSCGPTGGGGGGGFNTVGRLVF


Target: T1, USP38, Q8NB14
Assay: median log2 fold change of GCK-ALFA target abundance (FLAG IP / Myc IP barcode read proportion) (log2 ratio); each designed protein is fused to an ALFA-tag nanobody in HEK293 cells to bring the named protein to FLAG-tagged glucokinase (GCK); Myc marks an untargeted standard; higher = target protein stabilised (more abundant)
Details: target protein: 3xFLAG-MCP-GCK-ALFA reporter; HEK293 landing pad (RPLP)
How it was run: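 HEK293 landing-pad cells received a recombined binder library fused to the ALFA nanobody and were induced with 2 μg mL^−1 doxycycline, then transfected with a plasmid encoding a FLAG-tagged target and a Myc-tagged standard. Lysates were collected after 48 h for anti-FLAG and anti-Myc immunoprecipitation, and the circular RNA barcodes were reverse transcribed, amplified and sequenced. Target abundance for each binder is the median log2 ratio of FLAG to Myc barcode read proportions. Barcodes had to reach a proportion of at least 10^−7 in both replicates, each binder needed at least 3 barcodes per replicate, a pseudocount of 10^−6 was applied, and the two replicates were pooled.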

Binder	median log2 fold change
usp_38_diff_out_18_14_317 (protein) SEELSKALLSNLKTLTKEVEEDTKRLEKIVEALKDDPEAARSLLETRRQAYEGVAKYAKEVLKEAKEAGDEELAKAAEELLKAAEKALEEVEKRLKELEE	-0.378
usp_38_diff_out_18_14_335 (protein) SEELTAATLANVKTLLEDVKKVTERTKKIVAKLKDDPESATSLLESRIQAYEGVIKYAEETLEEAKKAGDKELAAAAKELIKAAKEAKEEFEKLLAELKA	-0.351
usp_38_diff_out_18_14_344 (protein) SEELRKATKSNLESLKKDVKEVTERTKKIVAKLKDDPESALSLLETRIQALEGVIKYAEETLKEAEEEGDEELKKAAEELKKEAEEAKAEFEALLAALKA	0.232
usp_38_diff_out_18_14_339 (protein) SSELAEAELSNLKSLTEEVKKVTERTEKIIEKLKDDPESAKSLLETRRQAYEGVIKYADEVLKRAEEEGYEELAKAAKELRDEAEKALERLEKLEKELEK	0.0814
usp_38_diff_out_18_14_315 (protein) SEELQEAELSSLKILKEDVVRDTERAIRLLEKSKDDPERVKRIYERRMRNLAGVREYAKEVLERAKKEGNEELLKAAEELLKTVDAAEERLEAKYKEVMA	0.253
usp_38_diff_out_18_14_341 (protein) SAELAAATLANLKSLTAEVKEVTARTEKIVEKLKDDPEAALSLLDTRKQAYEGVITYAEEVAKEAKAAGDAELEAAAKELKKAAEEALAKMEKLRAELKA	0.0312
usp_38_diff_out_18_14_324 (protein) SEELIKARISNLKSLTEEVKKVTARKLKVIDALKDDPESATALIDTQLQALEGVIKYAEEEKKEAEKLGNEELIKAAEELKKAAEEAKAELEKKRKELAA	0.13
usp_38_diff_out_18_14_337 (protein) SEELRQQLLENLKSLTEEVKKEKERTLKIIEKLKDDPESALSLLDTRIQALDGVIKYAKEVAKEAKEEGDKELLEAAEKLIKEAEKAKKELEKKRAELKA	0.0476
usp_38_diff_out_18_14_326 (protein) SEELTEATLSNLKSLTEETKKTTERLKKIVEKLKDDKESALSLLDTRTQAFKGVLKYAEETEKEAKKAGNEELLAAAKELKEAAKKALEEIEKLKKELEE	-0.166
usp_38_diff_out_18_14_327 (protein) SEELKEALLSNLKLLKEEVKKDTERTLKILEKLKGDPESARSLIDTRIQALEGVIKYAEEVAKMAKEEGDEELKKAAEELKKEAEEAKKKLEEKRKELEK	-0.444
usp_38_diff_out_18_14_329 (protein) SEELREAILSNLKSLKKEVEKVTERTLKVLEKLKDDPESAKSLIDTRKQALDGVIKYAEEVEKEAEAAGDEETAKAAKELKKAAKEAKAKLEEAEKKLKE	-0.556
usp_38_diff_out_18_14_313 (protein) SEELREAEKSSLEILKKDVEEDTERKIKLLKKAKNDPERVKRIYERAMRDLEGVKKYAEEVLKRAEEEGDEETKKAAEELLKKVEEARERLEKAYKEVME	0.328
usp_38_diff_out_18_14_319 (protein) MEELIEAEKANLKSLTAEVERDTARRLAVVDALRDDPDAAQSLLDTAAQALQGVIAYAEEVAKRAEELGNEELKKAAEELKAAARAALARLEARRAELAA	0.235
usp_38_diff_out_18_14_340 (protein) SDELAKATLANLKTLTEEVKKVTERTEKIIKKLADDPEAAKSLLDTRKQAYQGVITYAKEVAEEAKAAGYKELLAAAEELKKAAEEALKTLEKLEKELKA	-0.499
usp_38_diff_out_18_14_316 (protein) SEEEEEALLSAVEILKADVERDTDRKIRLLEKAKDDPELVERIYERALRDLAGVEAYAKEVEKEAKKNGNEKLLKAAKELLKTVAAARERLEAAYKEVMA	0.00386
usp_38_diff_out_18_14_331 (protein) SEELRKAKLDNLKLLTKEVKEDTERTLRILERLRGDPEAARSLIDTRIQALEGVIKYAEEVKKEAEEAGDEELAKAAEELKKAAEEAKRRLEEARRRLEA	0.193

Binder	median log2 fold change
usp_38_diff_out_18_14_332 (protein) SEELTEQIISNLEKLTKDVKENTARTLKIVEKLKDDPESALSLLDTRIQALKGVEKYAKEVLEEAKKEGNKKLEEAAEKLLKEAKAAIKTLEEKRAALKA	0.139
usp_38_diff_out_18_14_318 (protein) SEELIKQTLSNVKKLTEEVKKDTKRTLKILEKLKDDKESALSLIDTRIQALNGVIKYAEELKKEAEKLGNKELAEAAKELIKAAKEAKKELEKRKKALKE	-0.746
usp_38_diff_out_18_14_346 (protein) DEELAKQLKEQFESLTKEVEENTKRLKEIVEKLKDDPESALSLLETRIQALEGVIKYAEEEKKRAKAAGFEELAAAAEKLIKAAKAAKEEAEKLKKELKA	-0.0584
usp_38_diff_out_18_14_334 (protein) AAELRAATKANLKTLTAEVKENTERTLRIVDKLKDDPESALSLLDTRIQALKGVAKYAQEVKKEAEEAGDAELKAAAEALLKAAKAAIEELEKRRKELKE	0.0876
usp_38_diff_out_18_14_311 (protein) AEELAQAELDNLKSLTTAVTADTARVIRLLEQSKDDPERVKRIYERAKRNLAGVETYAQEVKARAEAAGDADLVAAADALLATVAAARAAIEAAYKAVMA	-0.0344
usp_38_diff_out_18_14_330 (protein) SEELRKAKLSNLKSLKAEVEEVTARTLRVVERLRGDPESARALLDTRIQALDGVIKYAEEVAKEAKAAGDEELAKAAEELKEAARAARARLEAAAAALAA	0.0025
usp_38_diff_out_18_14_328 (protein) SAELREALLSNLETLTKEVKEVTERTLKIVDKLKGDPEAARSLLDTRIQALEGVIKYAEEVAKEAKAAGDKELEAAAEKLKKEAEKAKKELEEKKKALEA	-0.102
usp_38_diff_out_18_14_345 (protein) GEELEEQIKANLELLTKEVKENTERLVKILEKLKDDPESALSLIDTRLQALNGVKAYAEEELKRAKERGNEELKKAAEELIKAAEEAIKTLEELRKKLKA	-0.0272
usp_38_diff_out_18_14_323 (protein) SEELREATKSNLKTLTAEIKEWTARRLKVIEKLKDDPESATSLLDTAKQALQGVIKYAEEVKREAEEEGDEELKKAATETKKAAEDALKQLEAKEAKLKA	-0.403
usp_38_diff_out_18_14_314 (protein) SEELEEAELSALKTLTADVEADTARKIELLEKAKDDPERVKRIYDRALRDLAGVRTYAEEVLKRAKERGNEELLAAAEALLATVDAAEARLTAKYEEVMK	0.22
usp_38_diff_out_18_14_312 (protein) SEEEAEALLSSVEILTADVERDTARKIRLLEAAKDDPELVERIYERALRDLAGVEAYAEEVLAQAKAEGNAELEAAAQALLATVAAARARLEAAYAAVRA	0.0395
usp_38_diff_out_18_14_343 (protein) SEELAEAELANLKSLKEEVKRVTERTKKIIEKLKDDPEAALSLLDTRIQAYKGVIKYAEEVLKEAKKAGYEELAKAAEELKKAAEEALKELERLRKELEA	-0.329
usp_38_diff_out_18_14_325 (protein) DAELIAATLANLKSLTEETKKDTERLEKVVEKLKDDPESARSLLETRRQAYEGVKEYAEETKKEAEANGDKELAAAAQELKDAAEKALEKIDKLLKELEA	0.134
usp_38_diff_out_18_14_310 (protein) SEELAEAEKSNLEKLTKEVEEDTERVIRLLEKAKDDPERVKRIYERAKRNLAGVETYAKEILERAKKAGDEETKKAAEELLKKIAEARERIEKAYEEVMK	0.384
usp_38_diff_out_18_14_336 (protein) SEELRKAEIENLKTLLKEVKKDTERTIKIVEKLKDDKDSATSLLETRIQAYEGVIKYAEELKERAKKEGDKELIAAAEELIKAAKEAKEKLKELLKKLKA	-0.177
usp_38_diff_out_18_14_333 (protein) SSELEEQLISNFKSLTEEVKRDTERTLEIVEKLKDDPDAALALLDTRIQALEGVAKYAKEVKKEAEENGNEELKAAAEELLKAAEEAIKKLKEKRKELKA	-0.013
